HIV RNase H inh-1: HIV-1 RT RNase H inhibitors, primary screen, biochemical, fluorescence | Gag-Pol polyprotein (Human immunodeficiency virus type 1 group M subtype B (isolate … | RT-RNase H RNA/DNA duplex cleavage | inhibition, % at 10 µM | hit rate 1.9% among 65,000 | AID 565, 2006; in the data active = inhibition above about 50%
HIV RNase H inh-2: HIV-1 RT RNase H inhibitors, retest, confirmation, biochemical. inhibition, % at 10 µM. shares compounds with HIV RNase H inh-1. hit rate 39% among 1,000. Recombinant RT RNase H, fluorescent RNA/DNA duplex cleavage; in the data active = inhibition above about 48%; inconclusive = no clear call, values can overlap the other calls
Active calls of the source: *; ? = inconclusive. The entries come from a sample that favours hits as a whole.

SMILES	HIV RNase H inh-1	others
CCCCC(CCC(=O)Nc1ccccc1C(=O)OCC)C(=O)O (configuration not stated)	-28.5
COc1cc(OC)cc(C(=O)N2CCN(c3ncccn3)CC2)c1	-3.1
CCn1c(Cc2ccccc2)nnc1SCC(=O)Nc1nc(C)c(C)s1	64.4*	HIV RNase H inh-2=11.9
O=C1CC(c2ccccc2)n2nc(N3C(=O)c4ccccc4C3=O)nc2N1 (configuration not stated)	8.9
COC(=O)c1cc(Br)c(=O)n(Cc2ccc(OC)c(OC)c2)c1	-5.4
O=c1/c(=C\c2cccn2-c2ccccc2)sc2nc3ccccc3n12	89.4*	HIV RNase H inh-2=60.7*
O=C(CCN1c2ccccc2Sc2ccccc21)OCC(=O)N1CCN(C(=O)c2ccco2)CC1	23.4
Cc1ccc(N2CC(C(=O)NCc3ccccn3)CC2=O)cc1 (configuration not stated)	23.7
CCCCCC#CCC#CCC#CCC#CCCCC(=O)O	96.9*	HIV RNase H inh-2=65.7*
O=C(CN1CCCC1)Nc1ccc(-c2nc3cc(NC(=O)CN4CCCC4)ccc3o2)cc1	23.1
CCCS(=O)(=O)Nc1cc(C(F)(F)F)ccc1OCCOC	-1.5
O=c1/c(=C/c2cccc3ccccc23)sc2ncnn12	96.0*	HIV RNase H inh-2=0.5
Cn1c(N2CCC(C(N)=O)CC2)nc2c1c(=O)n(Cc1cccc(Br)c1)c(=O)n2C	-11.2
C=CCOC(=O)C1CC=CCC1C(=O)Oc1ccc(F)cc1F (configuration not stated)	-6.4
CCOc1ccc(N2CC(C(=O)OC)CC2=O)cc1 (configuration not stated)	-2.8
CC1=C(C(N)=O)C(c2ccccn2)n2nc(SCc3ccccc3Cl)nc2N1 (configuration not stated)	-2.8
CCn1c(-c2ccc(C(C)(C)C)cc2)n[nH]c1=S	64.5*	HIV RNase H inh-2=9.4
CCCCCOC(=O)CSc1nc2c(c(=O)[nH]c(=O)n2C)n1Cc1ccc(Cl)cc1	34.1
CC(C)c1cc(CN2CCN(CCC#N)CC2)cc(C(C)C)c1O	-2.2
COc1cccc(-n2nnnc2SCC(=O)NCc2ccco2)c1	-16.4
CCCOc1nc2c(c(=O)n(C)c(=O)n2C)n1Cc1cccc2ccccc12	-38.6
CN1CCN(Cc2ccc(-c3ccc(Cl)cc3)o2)CC1	-4.1
O=C(Nn1nnnc1Nc1ccccc1)C12CC3CC(CC(C3)C1)C2	-1.7
O=C(CN1C(=O)COc2ccc(Cl)cc21)N1CCc2ccccc21	8.7
CCCn1c(SCC(=O)Nc2ccccc2-c2ccccc2)nnc1-c1ccoc1C	-2.8
SMILES	HIV RNase H inh-1	others
O=C(NCCC1=CCCCC1)C1CCCN(c2nc3ccccc3o2)C1 (configuration not stated)	-5.1
N#Cc1c(NC(=O)CCn2cnc3ccccc3c2=O)oc(-c2ccccc2)c1-c1ccccc1	3.6
Cc1csc(SCC(=O)c2cc(C)n(Cc3cccs3)c2C)n1	-75.0
CCc1c(C(C)O)oc2ccc3c(C)cc(=O)oc3c12 (configuration not stated)	-28.2
CCN(CC)c1ccc(NC(=O)C2CCCN(S(=O)(=O)c3cccnc3)C2)c(C)c1 (configuration not stated)	21.5
CCOC(=O)c1c(N)sc(C(=O)N(C)C)c1C	-2.2
CCn1c(SCC(=O)Nc2ccc3c(c2)c2ccccc2n3CC)nnc1-c1ccco1	100.2*	HIV RNase H inh-2=10.9
COc1nccc(Nc2ccccc2)c1C#N	-3.6
CCn1c(Cc2ccccc2)nnc1SCC(=O)Nc1nccs1	-12.7
CCOc1ccccc1NC(=O)CCN1CCN(S(=O)(=O)c2ccc(Br)cc2)CC1	-9.7
CCn1c(Cc2ccccc2)nnc1SCC(=O)Nc1nnc(-c2ccccc2)s1	-0.3
Cc1ccc(-c2cc(C(=O)Nc3cccnc3)c3ccccc3n2)o1	68.7*	HIV RNase H inh-2=31.6
Cc1ccccc1CS(=O)(=O)CCC(=O)N1CCN(c2ccc(N3CCOCC3)nn2)CC1	-8.9
COc1cc(C)c(C#N)c(OC)n1	-1.3
O=C1C2C(C(=O)N1c1ccncc1)C1C=CC2C12CC2 (configuration not stated)	73.8*	HIV RNase H inh-2=29.0
COc1c(Cl)cc(-c2noc(C)c2C(=O)NC(C)C)cc1Cl	-8.1
COc1ccc(-n2c(C)cc(C(=O)COc3ccc(-n4cnnn4)cc3)c2C)cc1	53.2*	HIV RNase H inh-2=24.0
O=C(Nc1ccc(Cl)cn1)C1CCCN1S(=O)(=O)c1ccccc1 (configuration not stated)	3.2
COCCCn1c(SCC(=O)n2c(C)c(C)c3ccccc32)nnc1-c1ccoc1C	-13.1
CCOc1cc(S(=O)(=O)NCc2ccco2)c(OCC)cc1-n1cnnn1	0.8
Cn1c(=O)c2c3c(sc2n2c(SCC(N)=O)nnc12)CC(C(C)(C)C)CC3 (configuration not stated)	-22.1
CCOC(=O)c1c(NC(=O)CC)sc(C(C)=O)c1C	8.6
Cc1cc(C)c(C#N)c(N2CCSCC2)n1	-33.2
Cc1noc(C)c1CSc1nc2ccccc2n1CCc1ccccc1	3.7
COC(=O)C1C(=O)N2CCCSC2=C(C#N)C1c1cccs1 (configuration not stated)	-0.3
SMILES	HIV RNase H inh-1	others
Cc1ccc(N(C(C)C(=O)N2CCCCC2)S(C)(=O)=O)cc1C (configuration not stated)	-53.1
c1ccc(CNc2nc3ccccc3[nH]2)cc1	-0.9
O=C1c2ccccc2CC1Sc1nnc(-c2ccccn2)o1 (configuration not stated)	31.7
Cn1c(SCC(=O)NCc2ccco2)nc2ccccc2c1=O	-25.2
CCOC(=O)N1CCN(c2c(NCC3CCN(Cc4cccc(C)c4)CC3)c(=O)c2=O)CC1	-4.0
O=C(Cc1cccs1)NCCn1ccc2ccccc21	-21.8
N#CC1=C(N)N(c2ccc(Br)cc2)C2=C(C(=O)CCC2)C1c1cccnc1 (configuration not stated)	-23.8
CCOC(=O)C1=C(C)NC(C)=C(C(=O)OCC)C1C(=O)OCC(=O)N1CCc2ccccc2C1	-0.7
CCN(CC)CCCN(Cc1cc2cc3c(cc2[nH]c1=O)OCCO3)C(=O)Nc1ccc(F)cc1	5.9
CCCC(=O)NC(C)c1nc2ccccc2n1C(C)C (configuration not stated)	-13.0
COC(=O)c1ccc2c(c1)N(Cc1nc(-c3ccc(Cl)cc3)oc1C)C(=O)C1CCCN21 (configuration not stated)	77.8*	HIV RNase H inh-2=96.0*
O=C(CCN1C(=O)c2ccccc2C1=O)Nc1ccc(-c2nc3ccccc3o2)cc1	88.4*	HIV RNase H inh-2=67.8*
CC1(C)CC(C#N)(N2CCOCC2)CCO1 (configuration not stated)	-7.8
Cc1c(-c2ccccc2)sc(N)c1C(=O)N1CCOCC1	84.7*	HIV RNase H inh-2=25.1
O=C1CS/C(=N\C(=O)N2c3ccccc3Sc3ccccc32)N1	19.3
COc1ccc(C2=CC(c3c(C)nn(-c4ccccc4)c3Cl)n3nnnc3N2)cc1OC (configuration not stated)	9.9
COc1ccc(OCCOC(=O)c2cccc(-n3cnnn3)c2)cc1	-21.3
Cc1ccc(CCNC(=O)Cn2cccc2)cc1	-2.6
CCCCCc1ccc(CC(=O)O)cc1	-8.3
COc1ccc(N(C)S(=O)(=O)c2cccc(C(=O)NC3=NCCS3)c2)cc1	-5.7
O=C(CSc1nc2ccccc2c2nc3ccccc3n12)NCc1ccco1	84.0*	HIV RNase H inh-2=63.8*
O=C(NC1CCCC1)c1ccc2nc[nH]c2c1	-5.4
ON=Cc1cccn1-c1ccccc1	-24.5
CC(C)N(CCc1ccncc1)C(=O)Nc1ccc(Cl)c(Cl)c1	-20.8
N#Cc1c(NC(=O)CSc2ncnc3sccc23)oc(-c2ccco2)c1-c1ccco1	73.7*	HIV RNase H inh-2=18.9
SMILES	HIV RNase H inh-1	others
COc1ccc(NC(=O)N2CCCC(c3nc(-c4ccc(C(C)C)cc4)no3)C2)cc1 (configuration not stated)	-1.9
COC(=O)c1ccc2c(c1)N(Cc1nc(-c3cccc(Cl)c3)oc1C)C(=O)C1CCCN21 (configuration not stated)	20.3
COC(=O)CSc1nnc(-c2ccncc2)n1N	-3.6
O=C(Nc1nc(-c2ccncc2)cs1)c1ccco1	58.6*	HIV RNase H inh-2=55.7*
C=CCSc1nc2c(c(=O)[nH]c(=O)n2C)n1CC	69.2*	HIV RNase H inh-2=75.2*
O=C(CSCc1cccc(Br)c1)N1CCOCC1	-14.7
CCn1c(-c2c[nH]c3ccccc23)n[nH]c1=S	-20.8

Assay outcomes: PubChem BioAssay, University of Pittsburgh Molecular Library Screening Center
